Data reported in the supplement of paper PMC7411054.

Columns and labels:
Assay in all cases: lowest phenotypically active concentration; higher = less potent
Details in all cases: treatment time: 24 h
A549-TUBA1B-RELA = test system: A549-TUBA1B-RELA
Outline: (§1)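 Fifteen reporter lines derived from A549, HepG2 and WPMY1 cells by gene editing, carrying BFP for segmentation plus GFP and RFP/FusionRed markers, were exposed to 0.3, 1, 3 or 9 µM for 24 h in four wells each and imaged live. Live-cell features from each well were normalised to solvent control wells. A well set counted as deviating when ≥3 of 4 wells lay beyond the 95th percentile of control Euclidean distances, and as reproducible when the median replicate Pearson correlation exceeded the 95th percentile of non-replicates. Phenotypic activity was assigned only when both criteria were met.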

HepG2-CANX-COX4 = test system: HepG2-CANX-COX4
Outline: as §1

HepG2-GM130-SQSTM1 = test system: HepG2-GM130-SQSTM1
Outline: as §1

HepG2-TP53BP1-CLTA = test system: HepG2-TP53BP1-CLTA
Outline: as §1

HepG2-TUBA1B-RELA = test system: HepG2-TUBA1B-RELA
Outline: as §1

WPMY1-ACTB-RAB5A = test system: WPMY1-ACTB-RAB5A
Outline: as §1

WPMY1-TP53BP1-CLTA = test system: WPMY1-TP53BP1-CLTA
Outline: as §1

WPMY1-TUBA1B-RELA = test system: WPMY1-TUBA1B-RELA
Outline: as §1

For CN(C)CC(O)Cn1c2ccc(Br)cc2c2cc(Br)ccc21 (stereo unspecified) [Wiskostatin], which “lowest phenotypically active concentration” value (A549-TUBA1B-RELA) is on record?
The value was 1 µM.

And the “lowest phenotypically active concentration” value (HepG2-CANX-COX4)?
Its value is 9 µM.

And the “lowest phenotypically active concentration” value (HepG2-GM130-SQSTM1)?
The value was 3 µM.

And the “lowest phenotypically active concentration” value (HepG2-TP53BP1-CLTA)?
The value was 3 µM.

What about the “lowest phenotypically active concentration” value (HepG2-TUBA1B-RELA) of the same compound?
The value was 3 µM.

And the “lowest phenotypically active concentration” value (WPMY1-ACTB-RAB5A)?
Its value is 3 µM.

And the “lowest phenotypically active concentration” value (WPMY1-TP53BP1-CLTA)?
The value was 9 µM.

What about the “lowest phenotypically active concentration” value (WPMY1-TUBA1B-RELA) of the same compound?
Its value is 3 µM.

With Cc1c(O)cccc1C(=O)N[C@@H](CSc1ccccc1)[C@H](O)CN1C[C@H]2CCCC[C@H]2C[C@H]1C(=O)NC(C)(C)C [nelfinavir] as the compound, how does the “lowest phenotypically active concentration” value (A549-TUBA1B-RELA) read?
The value was 9 µM.

And the “lowest phenotypically active concentration” value (HepG2-CANX-COX4)?
Its value is 3 µM.

What about the “lowest phenotypically active concentration” value (HepG2-GM130-SQSTM1) of the same compound?
The value was 9 µM.

And the “lowest phenotypically active concentration” value (HepG2-TUBA1B-RELA)?
The value was 9 µM.

And the “lowest phenotypically active concentration” value (WPMY1-ACTB-RAB5A)?
Its value is 3 µM.

What about the “lowest phenotypically active concentration” value (WPMY1-TUBA1B-RELA) of the same compound?
The value was 9 µM.

O=c1cc(N2CCOCC2)oc2c(-c3cccc4c3sc3ccccc34)cccc12 was tested. Which “lowest phenotypically active concentration” value (A549-TUBA1B-RELA) did it give?
The value was 3 µM.

What about the “lowest phenotypically active concentration” value (HepG2-CANX-COX4) of the same compound?
The value was 3 µM.

What about the “lowest phenotypically active concentration” value (HepG2-GM130-SQSTM1) of the same compound?
Its value is 1 µM.

What about the “lowest phenotypically active concentration” value (HepG2-TP53BP1-CLTA) of the same compound?
Its value is 1 µM.

What about the “lowest phenotypically active concentration” value (HepG2-TUBA1B-RELA) of the same compound?
The value was 1 µM.

What about the “lowest phenotypically active concentration” value (WPMY1-ACTB-RAB5A) of the same compound?
The value was 1 µM.

What about the “lowest phenotypically active concentration” value (WPMY1-TP53BP1-CLTA) of the same compound?
The value was 3 µM.

And the “lowest phenotypically active concentration” value (WPMY1-TUBA1B-RELA)?
Its value is 9 µM.

For CC(CN(C)C)CN1c2ccccc2Sc2ccccc21.CC(CN(C)C)CN1c2ccccc2Sc2ccccc21 (stereo unspecified) [alimemazine], which “lowest phenotypically active concentration” value (A549-TUBA1B-RELA) is on record?
The value was 9 µM.

What about the “lowest phenotypically active concentration” value (HepG2-GM130-SQSTM1) of the same compound?
The value was 9 µM.

And the “lowest phenotypically active concentration” value (HepG2-TP53BP1-CLTA)?
Its value is 9 µM.

What about the “lowest phenotypically active concentration” value (HepG2-TUBA1B-RELA) of the same compound?
The value was 9 µM.

And the “lowest phenotypically active concentration” value (WPMY1-ACTB-RAB5A)?
The value was 9 µM.

And the “lowest phenotypically active concentration” value (WPMY1-TUBA1B-RELA)?
The value was 9 µM.

CNCCCC12CCC(c3ccccc31)c1ccccc12 [maprotiline] was tested. Which “lowest phenotypically active concentration” value (A549-TUBA1B-RELA) did it give?
The value was 3 µM.

What about the “lowest phenotypically active concentration” value (HepG2-GM130-SQSTM1) of the same compound?
Its value is 9 µM.

What about the “lowest phenotypically active concentration” value (HepG2-TP53BP1-CLTA) of the same compound?
The value was 9 µM.

And the “lowest phenotypically active concentration” value (HepG2-TUBA1B-RELA)?
The value was 3 µM.

What about the “lowest phenotypically active concentration” value (WPMY1-ACTB-RAB5A) of the same compound?
The value was 9 µM.

What about the “lowest phenotypically active concentration” value (WPMY1-TP53BP1-CLTA) of the same compound?
The value was 9 µM.

And the “lowest phenotypically active concentration” value (WPMY1-TUBA1B-RELA)?
The value was 9 µM.

Which “lowest phenotypically active concentration” value (A549-TUBA1B-RELA) does the source give for CC(=O)O[C@@H]1C[C@H]2C(C)(C)C(=O)C=C[C@]2(C)[C@H]2CC[C@@]3(C)[C@H](c4ccoc4)OC(=O)[C@H]4O[C@]43[C@@]21C [gedunin] here?
Its value is 9 µM.

What about the “lowest phenotypically active concentration” value (HepG2-CANX-COX4) of the same compound?
The value was 1 µM.

What about the “lowest phenotypically active concentration” value (HepG2-GM130-SQSTM1) of the same compound?
Its value is 9 µM.

What about the “lowest phenotypically active concentration” value (HepG2-TP53BP1-CLTA) of the same compound?
Its value is 3 µM.

What about the “lowest phenotypically active concentration” value (HepG2-TUBA1B-RELA) of the same compound?
Its value is 9 µM.

What about the “lowest phenotypically active concentration” value (WPMY1-ACTB-RAB5A) of the same compound?
The value was 3 µM.

How did the “lowest phenotypically active concentration” value (A549-TUBA1B-RELA) turn out when CN1CCC(CN2c3ccccc3Sc3ccccc32)C1 (stereo unspecified) [methdilazine] was run?
Its value is 3 µM.

And the “lowest phenotypically active concentration” value (HepG2-GM130-SQSTM1)?
The value was 9 µM.

And the “lowest phenotypically active concentration” value (HepG2-TP53BP1-CLTA)?
Its value is 9 µM.

And the “lowest phenotypically active concentration” value (HepG2-TUBA1B-RELA)?
Its value is 9 µM.

And the “lowest phenotypically active concentration” value (WPMY1-ACTB-RAB5A)?
Its value is 9 µM.

And the “lowest phenotypically active concentration” value (WPMY1-TP53BP1-CLTA)?
The value was 9 µM.

What about the “lowest phenotypically active concentration” value (WPMY1-TUBA1B-RELA) of the same compound?
The value was 9 µM.

For CC(CN1c2ccccc2Sc2ccccc21)N(C)C (stereo unspecified) [promethazine], which “lowest phenotypically active concentration” value (A549-TUBA1B-RELA) is on record?
The value was 9 µM.

What about the “lowest phenotypically active concentration” value (HepG2-GM130-SQSTM1) of the same compound?
Its value is 9 µM.

And the “lowest phenotypically active concentration” value (HepG2-TP53BP1-CLTA)?
The value was 9 µM.

What about the “lowest phenotypically active concentration” value (HepG2-TUBA1B-RELA) of the same compound?
Its value is 9 µM.

What about the “lowest phenotypically active concentration” value (WPMY1-ACTB-RAB5A) of the same compound?
Its value is 9 µM.

And the “lowest phenotypically active concentration” value (WPMY1-TP53BP1-CLTA)?
Its value is 9 µM.

What about the “lowest phenotypically active concentration” value (WPMY1-TUBA1B-RELA) of the same compound?
Its value is 9 µM.

What does the source list for CCSc1ccc2c(c1)N(CCCN1CCN(C)CC1)c1ccccc1S2 [thiethylperazine]?
lowest phenotypically active concentration (A549-TUBA1B-RELA): 3 µM; lowest phenotypically active concentration (HepG2-GM130-SQSTM1): 9 µM; lowest phenotypically active concentration (HepG2-TUBA1B-RELA): 9 µM; lowest phenotypically active concentration (WPMY1-ACTB-RAB5A): 9 µM; lowest phenotypically active concentration (WPMY1-TP53BP1-CLTA): 9 µM; lowest phenotypically active concentration (WPMY1-TUBA1B-RELA): 9 µM

CN(C)CCCN1c2ccccc2CCc2ccc(Cl)cc21 [clomipramine] was tested. Which “lowest phenotypically active concentration” value (A549-TUBA1B-RELA) did it give?
Its value is 9 µM.

And the “lowest phenotypically active concentration” value (HepG2-TP53BP1-CLTA)?
Its value is 9 µM.

And the “lowest phenotypically active concentration” value (HepG2-TUBA1B-RELA)?
Its value is 9 µM.

And the “lowest phenotypically active concentration” value (WPMY1-ACTB-RAB5A)?
The value was 9 µM.

And the “lowest phenotypically active concentration” value (WPMY1-TP53BP1-CLTA)?
The value was 9 µM.

What about the “lowest phenotypically active concentration” value (WPMY1-TUBA1B-RELA) of the same compound?
The value was 9 µM.

CCCCCCCCCCCCC/C=C/[C@@H](O)[C@H](CO)N(C)C [N,N-Dimethylsphingosine] was tested. Which “lowest phenotypically active concentration” value (A549-TUBA1B-RELA) did it give?
Its value is 3 µM.

And the “lowest phenotypically active concentration” value (HepG2-CANX-COX4)?
The value was 3 µM.

And the “lowest phenotypically active concentration” value (HepG2-GM130-SQSTM1)?
Its value is 9 µM.

What about the “lowest phenotypically active concentration” value (HepG2-TP53BP1-CLTA) of the same compound?
The value was 3 µM.

What about the “lowest phenotypically active concentration” value (HepG2-TUBA1B-RELA) of the same compound?
Its value is 9 µM.

And the “lowest phenotypically active concentration” value (WPMY1-ACTB-RAB5A)?
The value was 3 µM.

And the “lowest phenotypically active concentration” value (WPMY1-TP53BP1-CLTA)?
Its value is 9 µM.

And the “lowest phenotypically active concentration” value (WPMY1-TUBA1B-RELA)?
The value was 3 µM.

Which “lowest phenotypically active concentration” value (A549-TUBA1B-RELA) does the source give for O=C(CCCN1CCC(O)(c2ccc(Cl)cc2)CC1)c1ccc(F)cc1 [haloperidol] here?
The value was 9 µM.

And the “lowest phenotypically active concentration” value (HepG2-GM130-SQSTM1)?
Its value is 9 µM.

And the “lowest phenotypically active concentration” value (HepG2-TP53BP1-CLTA)?
The value was 9 µM.

What about the “lowest phenotypically active concentration” value (HepG2-TUBA1B-RELA) of the same compound?
The value was 9 µM.

How did the “lowest phenotypically active concentration” value (A549-TUBA1B-RELA) turn out when COc1cc2c(cc1OCCCN1CCCC1)N=C(N)C21CCC1 was run?
Its value is 9 µM.

Which results are given for CC1=C(/C=C/C(C)=C\C=C\C(C)=C\C(=O)O)C(C)(C)CCC1 [tretinoin]?
lowest phenotypically active concentration (A549-TUBA1B-RELA): 3 µM; lowest phenotypically active concentration (HepG2-CANX-COX4): ≤ 0.3 µM; lowest phenotypically active concentration (HepG2-GM130-SQSTM1): 9 µM; lowest phenotypically active concentration (WPMY1-ACTB-RAB5A): 1 µM; lowest phenotypically active concentration (WPMY1-TP53BP1-CLTA): 1 µM; lowest phenotypically active concentration (WPMY1-TUBA1B-RELA): 3 µM
